Assay results: PMC4552634, “A New Set of Chemical Starting Points with Plasmodium falciparum Transmission-Blocking Potential for Antimalarial Drug Discovery” (PLoS ONE, 2015)
Like-named read-outs stand apart in the source and are kept apart here. About 3,200 (25%) of roughly 13,000 compounds showed an effect of 50% or more. This is one part of the list.

Test system: P. falciparum stage V gametocytes
Design: BacTiter-Glo ATP luminescence viability of purified stage V gametocytes in 384-well plates, per cent inhibition versus DMSO
Details: 48 h, 5 µM, inhibitor

SMILES	% Inhibition [%]	% Inhibition (% Inhibition) [%]
O=C(NCC1CCN(Cc2ccc3c(c2)OCCO3)C1)c1cc(-c2ccccc2F)cs1.O=C(O)C(F)(F)F (stereo not shown) [TCMDC-134459]	14.42	–
CC(C)NCc1ccc(-c2ccc(NC(=O)c3cccc(Cl)c3)cc2)cc1 [TCMDC-132592]	87.86	–
O=C(CCC1CCCCC1=O)c1ccccc1 (stereo not drawn) [TCMDC-125845]	5.946	–
COc1ccc(C)c(Nc2ccnc(Nc3cccc(-c4nc5ccccc5[nH]4)c3)n2)c1 [TCMDC-138696]	21	–
c1ccc(Oc2ccc(Nc3ccnc4cc(-c5csc(CNCCN6CCOCC6)n5)ccc34)cc2)cc1 [TCMDC-138407]	5.088	–
Clc1ccc(OCc2ccccc2)c(-c2nc(-c3nc4ncc(Br)cc4[nH]3)cs2)c1 [TCMDC-136729]	-65.34	–
COc1cc(F)c2ncc(F)c([C@@H](O)CN3CCC(NCc4cc5c(cn4)OCCO5)CC3)c2c1 [TCMDC-135378]	-21.41	–
CC1CN(c2cnn(C/C=C/c3ccc(NC(=O)c4ccc(Cl)cc4)cc3)c(=O)c2Cl)CC(C)N1 (stereo not drawn) [TCMDC-132469]	77.2	–
Oc1ccc2ccccc2c1CNCC1CCCCC1 [TCMDC-137608]	2.485	–
COc1ccc(C2CCN(CCN3CCC(NC(=O)c4ccc(-c5cccc(C(F)(F)F)c5C(F)(F)F)cc4)CC3)CC2)c(OC)c1 [TCMDC-135427]	-31.75	–
Cc1ccc(F)cc1S(=O)(=O)Nc1cccc(CCN2CCC(N3CCCCC3)CC2)c1 [TCMDC-134068]	67.59	–
CC1CN(c2cc(=O)n(Cc3ccc(NC(=O)Nc4ccc(-c5ccccc5)cc4)cc3)cn2)CC(C)N1 (stereo not drawn) [TCMDC-133372]	24.66	–
O=C(Nc1ccc(-c2ccc(-c3nc4ccccc4[nH]3)s2)cc1)Nc1ccc(F)c(F)c1F [TCMDC-133236]	-3.503	–
O=C(/C=C/c1ccc(Cl)c(Cl)c1)N1CCC(CCN2CCC(c3c[nH]c4ccncc34)CC2)CC1 [TCMDC-140075]	91.37	–
O=C(NC1CCCCC1)N(CCCn1ccnc1)Cc1csc(-c2ccc(CNCc3ccccc3)cc2)n1 [TCMDC-141645]	7.097	–
Oc1c(Cl)cc(Nc2nccc(Nc3ccc(Oc4ccccc4)cc3)n2)cc1Cl [TCMDC-138588]	-66	–
COc1cccc(CN2CCCC(OC(c3ccc(F)cc3)c3ccc(F)cc3)C2)c1O (stereo not drawn) [TCMDC-136167]	-3.055	–
CC(C)c1ccc(-c2nc3ncc(Cl)cc3[nH]2)cc1 [TCMDC-125093]	64.2	–
CCOc1cccc(C(=O)Nc2ccc(-c3nc4ccccc4[nH]3)cc2)c1 [TCMDC-123752]	24.98	–
COc1ccc(-c2cnc(N)c(-c3ccc(C(N)=O)cc3)c2)cc1OC [TCMDC-133349]	67.55	–
Cc1cc(=O)c(-c2ccc(S(=O)(=O)c3ccc(Cl)cc3)cc2)c(C)[nH]1 [TCMDC-137417]	53.38	–
CC1(C)OC[C@]2(C)[C@@H](CC[C@]3(C)C4=CC(=O)CCC4CC[C@@H]23)O1 (stereo partly shown) [TCMDC-137379]	35.88	–

SMILES	% Inhibition [%]	% Inhibition (% Inhibition) [%]
FC(F)(F)COc1ccc(CNCCCCCCNCc2ccc(OCC(F)(F)F)c3ccccc23)c2ccccc12 [TCMDC-137853]	131	–
COc1ccc(CN2CCC(NCc3cccc(-n4ccnc4)c3)CC2)cc1 [TCMDC-141651]	14.29	–
Cc1cccc2[nH]c(C3CCN(CC4CCN(C(=O)/C=C/c5ccc(Cl)c(Cl)c5)CC4)CC3)nc12 [TCMDC-140146]	-0.3523	–
NCCCNc1ccnc2cc(Cl)ccc12 [TCMDC-123921]	17.37	–
O=C(NCCNc1ccnc2cc(Cl)ccc12)c1ccccc1F [TCMDC-125232]	-18.32	–
O=C(/C=C/c1ccc(Cl)c(Cl)c1)NCCCCCN1CCC(NC(=O)c2cccc(Cl)c2)CC1 [TCMDC-135868]	49.83	–
Cc1ccc(NC(=O)Nc2ccc(Cl)c(C(F)(F)F)c2)cc1-c1ccc(C(=O)Nc2ccncc2)cc1 [TCMDC-133700]	-87.03	–
CNC(=O)CC(=O)NCCc1ccc(Cl)cc1 [TCMDC-131647]	-3.705	–
COc1ccc(CNc2nc(NCc3ccc(C(F)(F)F)cc3)c3cc(OC)c(OC)cc3n2)cc1OC [TCMDC-132016]	104.7	–
c1cc(-c2ccc(CN3CCCC3)cc2)cc(-c2nc3ccccc3[nH]2)c1 [TCMDC-133794]	34.22	–
O=C(C1CCN(c2nnnn2-c2ccccc2)CC1)N1CCc2ccccc2C1 [TCMDC-123642]	26.99	–
COc1cc2nc(Nc3ccc4c(ccn4Cc4ccccc4)c3)nc(Nc3ccc4c(ccn4Cc4ccccc4)c3)c2cc1OC [TCMDC-138237]	94.63	–
COc1ccc(NC(=O)/C=C/c2ccc(Oc3ccccc3Cl)c([N+](=O)[O-])c2)cc1OCCN(C(C)C)C(C)C [TCMDC-140388]	-71.01	–
CN(C)c1ccc2c(c1)Sc1cc(N(C)C)ccc1N2C(=O)c1cccc(C(=O)O)c1 [TCMDC-124169]	30.57	–
O=C(Nc1ccc2c(c1)CCC2)c1cnc(N2CCN(c3ccncc3)CC2)c(Cl)c1 [TCMDC-134596]	8.854	–
COc1ccc(CCNC(C)Cc2ccc(C(=O)Nc3ccc(CC(C)NCCc4cccc(Cl)c4)cc3)cc2)cc1 (stereo not drawn) [TCMDC-139750]	113.2	–
CC(C)(C)SC1SC(SC(C)(C)C)C(OC(=O)c2ccccc2)C(OC(=O)c2ccccc2)C1OC(=O)c1ccccc1 (stereo not shown) [TCMDC-131948]	-26.61	–
CN1CCN(c2cccc(Nc3nccc(NCC(O)c4ccccc4)n3)c2)CC1 (stereo not shown) [TCMDC-136468]	11.64	–
S=C(NCCCCCN1CCC(c2c[nH]c3ccccc23)CC1)Nc1cccc(I)c1 [TCMDC-139203]	89.1	–
CC(C)(C)c1cc(Cn2ccnc2)cc(C(C)(C)C)c1O [TCMDC-131317]	-23.04	–
COc1cccc(NC(=O)Cn2c(C)c(C#N)c3ccccc32)c1 [TCMDC-125424]	84.65	–
COc1ccc(CNC2CCCC2)cc1-c1ccc(S(=O)(=O)NCCN2CCCC2)s1 [TCMDC-132299]	107.1	–

SMILES	% Inhibition [%]	% Inhibition (% Inhibition) [%]
CC(C)C1=CC(=NOS(=O)(=O)c2ccccc2)C=C(C(C)C)C1=O [TCMDC-124172]	-30.75	–
COCCNCc1ccc(-c2ccc3c(Nc4ccc(Cl)cc4F)ccnc3c2)o1 [TCMDC-138390]	17.71	–
COc1cc(-c2[nH]c(-c3ccc(OCCN(C)C)cc3)cc2-c2ccncc2)ccc1Cl [TCMDC-141225]	-13.45	–
C=C[C@H]1CN2CC[C@H]1C[C@H]2[C@H](O)c1ccnc2ccc(OC)cc12 [TCMDC-125479]	–	-1.021
Oc1ccc(Cc2ccccc2)cc1CNC1CCCCC1 [TCMDC-137598]	6.281	–
COc1ccc2nccc([C@@H](O)CN3CCC(NCCOc4c(C)cccc4F)CC3)c2c1 [TCMDC-140657]	37.85	–
COc1ccc2nccc(N3CCC(CCNCc4cc5c(cn4)OCCO5)CC3)c2c1.Cl [TCMDC-133537]	9.41	–
COc1nc2c(CCN3CC[C@@H](NCc4cc(C#N)c5c(c4)CCO5)[C@@H](O)C3)ccnc2cc1F [TCMDC-135964]	90.2	–
CCCOc1cc(OCCC)cc(-c2ccc(C(=O)Nc3ccc4ccc(C)nc4c3)c(=O)[nH]2)c1 [TCMDC-141499]	82.34	–
O=C(c1cccs1)N1CCN(c2ccc([N+](=O)[O-])c(NC3CC3)c2)CC1 [TCMDC-123877]	88.85	–
CS(=O)(=O)c1ccc(CNCc2cccc(-c3ccc(-c4nc5ccc(C(F)(F)F)cc5[nH]4)cc3)c2)cc1 [TCMDC-132902]	-71.66	–
C=CCNS(=O)(=O)c1ccc(NC(=O)C(C)Oc2ccc([N+](=O)[O-])cc2)cc1 (stereo not drawn) [TCMDC-125123]	69.95	–
COc1ccccc1Nc1nc(C)cc(NCc2ccc(-n3ccnc3)cc2)n1 [TCMDC-133452]	11.88	–
COc1nc2c(N3CCN(CCNCc4ccc5c(n4)NC(=O)CO5)CC3)ccnc2cc1F [TCMDC-135208]	-25.48	–
O=C(Nc1ccc(N2CCNCC2)nc1)c1oc(-c2ccccc2)nc1C(F)(F)F [TCMDC-135131]	3.26	–
COc1ccccc1C(=O)Nc1ccc(Nc2nc(C)cc(N3CCOCC3)n2)cc1 [TCMDC-124706]	21.35	–
CN1CCCC1CCNC(=O)[C@H](CC1CCCCC1)NC(=O)c1ccc(O)c(-c2ccc(Cl)c(Cl)c2)c1 (stereo partly drawn) [TCMDC-140855]	48.17	–
Cc1cc(C)cc(CC(=O)N2CCC(n3c(C)nc4ccc(C)cc43)CC2)c1 [TCMDC-124789]	80.51	–
CN1CCC(C(=O)Nc2ccc(-c3cccc(-c4nc5ccc(F)cc5[nH]4)c3)cc2)CC1 [TCMDC-132180]	28.01	–
COc1cc(-c2cc(-c3ccc(S(C)(=O)=O)cc3)cnc2N)ccc1O [TCMDC-133343]	105.4	–
